# This is a sample that favours compounds with a hit; in the whole collection about 1.5% have one here.
# Six1-Eya2 inh = blocks human Six1 binding to Eya2; AlphaScreen GST-Six1/His-Eya2 binding, biochemical; active compounds read low; activity change, % (concentration not given with the values); actives 0.56% (n = 360,000); in the data active means activity change below about -65%; inconclusive means mostly about -30% to -63%
# Target sequence (O00167 whole entry, looked up): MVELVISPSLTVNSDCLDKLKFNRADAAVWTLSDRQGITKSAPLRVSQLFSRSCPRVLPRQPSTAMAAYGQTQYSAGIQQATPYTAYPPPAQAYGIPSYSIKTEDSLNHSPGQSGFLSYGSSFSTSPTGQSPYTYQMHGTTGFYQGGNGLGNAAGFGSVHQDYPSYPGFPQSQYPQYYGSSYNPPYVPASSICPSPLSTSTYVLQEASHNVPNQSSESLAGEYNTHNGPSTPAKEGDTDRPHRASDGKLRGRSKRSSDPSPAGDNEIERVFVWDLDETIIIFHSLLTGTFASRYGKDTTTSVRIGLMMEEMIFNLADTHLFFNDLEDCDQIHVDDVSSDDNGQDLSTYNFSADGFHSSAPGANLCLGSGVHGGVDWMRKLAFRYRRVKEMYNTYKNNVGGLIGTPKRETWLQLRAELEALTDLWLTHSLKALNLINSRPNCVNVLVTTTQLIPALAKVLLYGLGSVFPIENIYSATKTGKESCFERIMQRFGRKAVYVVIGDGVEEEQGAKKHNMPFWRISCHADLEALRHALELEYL
# Target sequence (Q15475 whole entry, looked up): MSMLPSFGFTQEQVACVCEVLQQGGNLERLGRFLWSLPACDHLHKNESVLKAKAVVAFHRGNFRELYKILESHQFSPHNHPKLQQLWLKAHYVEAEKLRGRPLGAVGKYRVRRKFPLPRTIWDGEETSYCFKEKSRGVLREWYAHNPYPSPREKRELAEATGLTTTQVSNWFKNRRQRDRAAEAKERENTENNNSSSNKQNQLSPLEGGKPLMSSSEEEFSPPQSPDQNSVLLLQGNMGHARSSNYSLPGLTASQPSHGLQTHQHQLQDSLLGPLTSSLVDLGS
#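 Compounds are tested against tagged Six1 and Eya2 proteins bridged by glutathione donor and nickel acceptor beads; after a one-hour incubation at 37 °C without light, AlphaScreen emission is recorded.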
# rTrxR1 inhibitor = blocks rat thioredoxin reductase 1. recombinant rTrxR1, NADPH fluorescence consumption, selenite substrate. Potency, µM (titrated, usually from 114 µM), for inactives: at the highest dose activity change, negative = inhibition, actives largely listed as inhibitors. actives 1% (n = 390,000). AID 588453; further: potency means the concentration at half of the fitted maximal effect; nearly all actives have a fitted effect of over 65% in size
#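 Rat TrxR1 (90 nM in the dispensed reagent) was pre-reduced with 400 uM NADPH for 5 min at room temperature, then incubated with compound for 15 min. After 400 uM selenite was added, NADPH fluorescence (Ex 340/Em 450 nm) was followed for 8 min.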
# CtBP-E1A inh = CtBP/E1A binding inhibition; AlphaScreen GST-E1A/His-CtBP binding, 1536-well; active compounds read low; activity change, % (no concentration beside the values); actives 0.49% (n = 340,000); in the data active means activity change below about -65%; inconclusive means mostly about -30% to -63%
#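 GST-E1A and His-tagged CtBP (125 nM each as 5X stock) were preincubated with pin-transferred compound for 2 h at 37 °C in the dark, then glutathione donor and nickel acceptor beads were added for 1 h before AlphaScreen reading.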
# Eya2 phos inh = blocks the phosphatase activity of human Eya2. O00167. recombinant Eya2, OMFP fluorescence dephosphorylation (OMFP is methylfluorescein phosphate). Potency, µM (doses to about 76.9 µM), without a hit: at the top dose activity, negative = inhibition, hits mostly inhibitors. actives 0.006% (n = 330,000); further: potency means the concentration at half of the fitted maximal effect
#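 Eya2 (0.2 uM) preincubated 10 min at ambient with compound, then OMFP substrate added at 50 uM; 10 min reaction in 50 mM HEPES pH 7.5, 50 mM NaCl, 5 uM MgCl2, 0.05% BSA, 1 mM DTT. Fluorescence read at Ex 485/Em 525 nm.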
# TrxR1 substrate = substrates of rat thioredoxin reductase 1. purified TrxR1 substrate turnover, NADPH consumption readout. Potency, µM (titrated, usually from 114 µM), without a hit: at the top dose activity change, negative = substrate turnover. actives 0.01% (n = 390,000). AID 588456; further: potency means the concentration at half of the fitted maximal effect; nearly all actives have a fitted effect of over 50% in size
#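 Rat TrxR1, dispensed at 90 nM, was prereduced with 400 uM NADPH (final) for 5 min at ~22 deg C, then incubated with compound 15 min before 400 uM selenite. A first-read NADPH fluorescence drop versus no-compound background flagged substrates.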
# GALK inh = galactokinase (human) inhibition; P51570; Purified GALK, Kinase-Glo residual ATP luminescence; Potency, µM (titrated, usually from 57.5 µM), for the others: at the highest dose activity change, negative = inhibition, actives largely listed as inhibitors; actives 0.007% (n = 270,000); further: potency means the concentration at half of the fitted maximal effect
#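 The enzyme phosphorylates galactose (100 uM) using ATP (35 uM); inhibition is detected as higher residual ATP, quantified by bioluminescence after 1 h reaction at room temperature, pH 8.0.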
# * hit, by the source's call; ? = inconclusive; · = not tested or not shown; ! = not confirmed by another sample; [ ] = dose if it differs, or a comment. Unless noted, the call rests on the fitted dose curve; in most records, active means well fitted curve in the direction sought with a large enough effect; inconclusive means small, poorly fitted or top-dose-only effect, or another doubt; inactive means no such curve, though single readings can be large; an effect the other way counts as inactive or inconclusive. On the % scale 0 is the no-effect control and ±100 the full control effect.
SMILES,Six1-Eya2 inh,rTrxR1 inhibitor,CtBP-E1A inh,Eya2 phos inh,TrxR1 substrate,GALK inh
CS(=O)(=O)c1ccc(S(=O)CC(=O)Oc2ccc(Cl)cc2)c([N+](=O)[O-])c1 (stereo not given),-7,1.8µM*,-9,2%,4%[57.1 µM],-1%
COc1ccc(Br)cc1/C=N/n1c(C)nc2ccccc2c1=O,0,-12%,-4,19%,-8%,1%
CC(=O)N/N=C/c1cc(C(C)(C)C)cc(/C=N/NC(C)=O)c1O,-76*,15%[57.1 µM],-88*,7%,1%[57.1 µM],4%
CCOC(=O)c1ccc(NC(=O)CSc2ccc3ccccc3n2)cc1,·,5%[57.1 µM],·,·,-7%[57.1 µM],·
COc1ccc(Cn2c(=O)c3cccnc3n(Cc3cccc(F)c3)c2=O)cc1,·,28%,·,·,5%,·
CC(C)(C=O)C1=CC(=O)c2ccccc2C1=O,?,45µM*,11,1%,12%,-2%
Cc1c(N=Nc2ccc(O)cc2)c(=O)n(-c2ccccc2)n1C,-24,5%[57.1 µM],-7,5%,-25%,1%
C=CCSc1ncnc2c1oc1nc3c(cc12)COC(C)(C)C3,2,23%[11.4 µM],1,9%,6%[11.4 µM],-3%
CCOC(=O)Cc1csc(NC(=O)NC2(C(F)(F)F)Oc3ccc(Cl)cc3O2)n1 (stereo not given),9,8.9µM*,2,15%,8%[57.1 µM],0%
COc1ccccc1-c1cc(NC=O)c2ncc(-c3cccc(C(F)(F)F)c3)n2c1,-1,·,2,·,·,·
O=C(CNC(=O)c1ccc(F)cc1)N/N=C/c1cc(Br)ccc1OC(=O)/C=C/c1ccco1,-23,-15%,?,5%,-1%,5%
CCC(=O)NC(c1cccs1)c1cc([N+](=O)[O-])c2cccnc2c1O (stereo not given),-85*,-30%,-83*,-5%,-34%,1%
CC1=CN2C(=N)/C(=C/c3ccc([N+](=O)[O-])o3)C(=O)N=C2S1,?,2.5µM*,-25,2%,-16%,3%
COc1cccc(Oc2nnnn2-c2ccccc2)c1,14,6%,9,11%,0%,-1%
COc1cc(N(C)C)ccc1C=c1c2ccccc2n2c1cc(-c1ccccc1)[n+]2C,-80*,10%[11.4 µM],-80*,·,8%[11.4 µM],·
O=C(COC(=O)c1ccc2c(c1)OCCO2)NCCC1=CCCCC1,-71*,-120%,-1,-6%,-2%,8%
OC(c1ccccn1)(c1ccccn1)c1ccccn1,-85*,4%,-2,11%,4%,5%
Cn1c(=S)oc2ccccc21,6,27%[57.1 µM],7,3%,4%,·
CCc1ccc(CN(Cc2cn[nH]c2-c2ccc(OC)cc2)C(=O)Nc2ccc(Br)cc2)cc1,·,2%,·,·,-11%,·
Cc1cccc(NCc2ccc(O)c3ncccc23)c1C,-74*,?,-89*,13%,10%[57.1 µM],-1%
Cc1ccc(-n2c(=O)c3oc4ccccc4c3n(Cc3cccc(F)c3)c2=O)cc1C,·,11%,·,·,2%,·
COc1ccc(/C=N/NC(=O)c2ccncc2)c(OC)c1,1,5%,·,-3%,-4%,·
Cc1csc2nc(-c3cccc(NC(=O)c4c(F)cccc4F)c3)cn12,·,18%[57.1 µM],·,·,4%[57.1 µM],·
CCCC1Nc2ccc(C(=O)O)cc2C2C=CCC12 (stereo not given),?,50µM*,-5,2%,-6%,2%
O=C(/C=C/c1ccc(Br)o1)NCCCN1CCOCC1,6,8.9µM*,·,5%,-3%,-4%
SMILES,Six1-Eya2 inh,rTrxR1 inhibitor,CtBP-E1A inh,Eya2 phos inh,TrxR1 substrate,GALK inh
O=C(Nc1ccc(F)cc1)C1CCN(c2nc3ccccc3nc2C(F)(F)F)CC1,·,9%[57.1 µM],·,·,-1%[57.1 µM],·
COc1nc(OC)nc(Oc2ccc(Cl)cc2[N+](=O)[O-])n1,-11,-35%,-3,-3%,-18%,-3%
Oc1cc2cc(-c3csc(-c4ccc(F)cc4)n3)ccc2[nH]1,·,44%[0.0914 µM],·,·,4%,·
Nc1nc(Br)c2c(F)cccc2c1-c1ccc(Cl)cc1,14,5.6µM*,21,3%,13%,0%
O=C(CCN1CCC(c2cccs2)=N1)c1cccs1,5,22µM*,·,1%,0%,·
NC(=O)NC(=O)CC1S/C(=N/N=C/c2ccccc2)NC1=O (stereo not given),8,-10%,-3,0%,-13%,-2%
CCN(CC)CCCNC(=O)c1cn(CC)c2ccc(S(=O)(=O)N3CCC(C)CC3)cc2c1=O,·,17%,·,·,1%,·
CCN(C(=O)CSc1nc(-c2ccc(C(C)C)cc2)no1)c1cccc(C)c1,·,13%[57.1 µM],·,·,-6%[57.1 µM],·
Nc1nc(C(F)(F)F)cc(=O)[nH]1,5,42%,·,-8%,4%,0%
CCOC(=O)c1c(NC(=O)c2cc(OCC)c(OCC)c(OCC)c2)sc2c1CCCCC2,·,12%,·,·,8%,·
Cc1ccc2onc(CNC(=O)Nc3ccccc3C#N)c2c1,·,28%,·,·,6%,·
COc1cc(O)ccc1-c1nc2ccc(Br)cn2c1Nc1ccccc1C,·,-17%,·,·,-10%,·
CC(=O)NC(c1cccs1)c1cc(Cl)c2ccccc2c1O (stereo not given),·,24%[57.1 µM],·,-17%,13%[57.1 µM],·
CCCCn1c(SCC(=O)N2CCCC2)nnc1-c1ccccc1,9,89µM*,2,14%,-19%,0%

# Screens deposited in PubChem by National Center for Advancing Translational Sciences (NCATS).
